Most compounds without a hit are left out; they make up all but 0.95% or so of the library.
Giardia FBPA inh-1: qHTS Assay for Inhibitors of Fructose-1,6-bisphosphate Aldolase from Giardia Lamblia. Potency, µM (series often up to 59.6 µM), for the others: top-dose activity, negative = inhibition, hits mostly inhibitors. A8B2U2. purified Giardia FBPA. 290,000 tested, 0.71% active; also: nearly all actives have a fitted effect of over 55% in size
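Giardia FBPA (40 nM reagent) was preincubated 10 min at RT with compound (up to 57.5 uM final), then substrate plus GAPDH/TPI/NAD/arsenate coupling system with diaphorase/resazurin was added; resorufin fluorescence (525/598 nm) was read after 20 min.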
TbPYK inhibitor: qHTS of Trypanosoma Brucei Inhibitors; TbPYK enzyme, Kinase-Glo Plus ATP luminescence, 45 min; Potency, µM (top dose mostly 76.8 µM), for the others: top-dose activity, negative = inhibition, actives largely listed as inhibitors; 410,000 tested, 0.12% active; also: nearly all actives have a fitted effect of over 50% in size
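In this concentration-response screen, enzyme-free wells defined baseline while DMSO plates tracked drift. Each reaction combined TbPYK, substrate, compound and 130 uM ADP for 45 min at room temperature. Kinase-Glo Plus luminescence gave the signal.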
LmPK inhibitor: qHTS Assay for Inhibitors of Leishmania Mexicana Pyruvate Kinase (LmPK); Potency, µM (top dose mostly 57.5 µM), inactives show at the highest dose activity change, negative = inhibition, hits mostly inhibitors; Q27686; AID 1721, 2009; purified LmPK, Kinase-Glo ATP luminescence, 1 h; 290,000 tested, 0.37% active
Target sequence (Q27686 whole entry, looked up): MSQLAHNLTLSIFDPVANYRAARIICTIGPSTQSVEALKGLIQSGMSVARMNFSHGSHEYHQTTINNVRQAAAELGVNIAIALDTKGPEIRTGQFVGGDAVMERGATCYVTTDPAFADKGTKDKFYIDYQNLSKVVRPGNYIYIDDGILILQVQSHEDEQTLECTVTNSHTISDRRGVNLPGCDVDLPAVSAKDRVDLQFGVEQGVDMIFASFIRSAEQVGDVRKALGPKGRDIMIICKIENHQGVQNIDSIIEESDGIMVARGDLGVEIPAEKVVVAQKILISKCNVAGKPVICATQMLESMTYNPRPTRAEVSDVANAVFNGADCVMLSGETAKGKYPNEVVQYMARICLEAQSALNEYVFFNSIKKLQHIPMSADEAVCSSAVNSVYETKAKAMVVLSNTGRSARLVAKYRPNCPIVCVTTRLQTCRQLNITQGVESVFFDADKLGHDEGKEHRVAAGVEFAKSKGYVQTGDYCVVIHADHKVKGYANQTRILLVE
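Pyruvate kinase activity monitored as ATP production (luciferase luminescence). Conditions: 0.1 nM enzyme, 0.5 mM PEP, 0.1 mM ADP, 1 h, RT; normalized against uninhibited and no-enzyme wells.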
RE007 growth inh: qHTS Assay for Inhibitors of the HIV-1 protein Vpr; Potency, µM (doses to about 92.2 µM), without a hit: top-dose activity change, negative = less growth, usual class: inhibitors; S. pombe RE007 Vpr strain, BacTiter-Glo ATP luminescence, 24 h; AID 651644, 2012; 360,000 tested, 0.21% active; active = well fitted falling curve with a large enough effect; inconclusive = small, poorly fitted or top-dose-only effect; inactive = no such curve, though single readings can be large or run the other way; also: nearly all actives have a fitted effect of over 50% in size
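Fission yeast RE007 carrying one integrated HIV-1 vpr copy, seeded at OD 0.01 in PMG+AL medium with 23 nL pinned compound. Grown 24 h at 30 degrees; viability read by BacTiter-Glo luminescence after 5 min.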
Giardia growth: qHTS Assay for Inhibitors of Fructose-1,6-bisphosphate Aldolase from Giardia Lamblia: Giardia lamblia growth inhibition; shares compounds with Giardia FBPA inh-1; Potency, µM (series often up to 57.5 µM), inactives show at the top dose activity change, negative = inhibition, usual class: inhibitors; AID 2785, 2010; 1,500 tested, 5% active; Giardia lamblia trophozoite growth inhibition;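 also: trophozoites exposed to compound for 48 h at 37 °C; nearly all actives have a fitted effect of over 70% in size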
Mammal cell tox: qHTS Assay for Inhibitors of Fructose-1,6-bisphosphate Aldolase from Giardia Lamblia: Mammalian cellular toxicity; Potency, µM (doses to about 57.5 µM), for inactives: at the highest dose viability change, negative = toxicity, most hits filed as inhibitors; mammalian cell viability counter-screen, qHTS; shares compounds with Giardia FBPA inh-1; 1,500 tested, 4% active;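 also: Chinese hamster ovary cells used as mammalian cytotoxicity surrogate; viability measured as cellular ATP by luminescence; compound exposure lasted 48 h before reading; nearly all actives have a fitted effect of over 60% in size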
Giardia FBPA inh-2: qHTS Assay for Inhibitors of Fructose-1,6-bisphosphate Aldolase from Giardia Lamblia: Primary screen confirmation. shares compounds with Giardia FBPA inh-1. purified Giardia aldolase enzyme activity, qHTS. Potency, µM (series often up to 57.5 µM), without a hit: at the highest dose activity change, negative = inhibition, usual class: inhibitors. 1,500 tested, 5% active; also: nearly all actives have a fitted effect of over 45% in size
Rabbit aldolase: qHTS Assay for Inhibitors of Fructose-1,6-bisphosphate Aldolase from Giardia Lamblia: Rabbit FBPA Selectivity | shares compounds with Giardia FBPA inh-1 | Potency, µM (series often up to 57.5 µM), for inactives: top-dose activity, negative = inhibition, hits mostly inhibitors | 1,500 tested, 4% active | Rabbit muscle FBPA enzyme inhibition, selectivity counter-screen; also: nearly all actives have a fitted effect of over 60% in size
GAPDH counter: qHTS Assay for Inhibitors of Fructose-1,6-bisphosphate Aldolase from Giardia Lamblia: Coupling assay counterscreen confirmation | shares compounds with Giardia FBPA inh-1 | GAPDH coupling enzyme counterscreen, biochemical, qHTS | Potency, µM (series often up to 57.5 µM), for the others: at the highest dose activity change, negative = inhibition, actives largely listed as inhibitors | 1,500 tested, 6% active | AID 2795, 2010; also: nearly all actives have a fitted effect of over 55% in size
* marks the source's active call; other numbers are inactive results; u = inconclusive; x = not tested or not shown; [ ] = another dose, or the depositor's remark. Unless noted, calls follow the shape of the dose curve; as a rule, active = well fitted curve in the direction sought with a large enough effect; inconclusive = small, poorly fitted or top-dose-only effect, or another doubt; inactive = no such curve, though single readings can be large; an effect the other way counts as inactive or inconclusive. % is scaled to controls: 0 for no effect and ±100 for the full control effect; potency is read from the fitted curve at half-maximal effect.

SMILES | Giardia FBPA inh-1 | TbPYK inhibitor | LmPK inhibitor | RE007 growth inh | Giardia growth | Mammal cell tox | Giardia FBPA inh-2 | Rabbit aldolase | GAPDH counter
CCOC(=O)CCCc1ccc(/C(C)=N/NC(N)=S)cc1 | 6.3µM* | -13% | 4% | 3% | 13%[38.3 µM] | -1% | 10% | 9% | -3%
CCn1c(CCc2ccccc2)nc2ccccc21 | 14µM* | 2% | 1% | -14% | -15% | -10% | -4% | -2% | -2%
NC(=S)NNc1ccnc2cc(Cl)ccc12 | 16µM* | -3% | 8% | -1% | u | -4% | -4% | -3% | 15%
CC1CCN(S(=O)(=O)c2nnc(NC(=O)c3cccc([N+](=O)[O-])c3)s2)CC1 | 14µM* | -12% | 1% | -5% | -3%[10.4 µM] | 2% | 16µM* | 25µM* | 16µM*
O=c1cc(O)c2sc(Nc3ccc(Cl)c(F)c3)nc2[nH]1 | -20% | -8% | 5% | -13% | x | x | x | x | x
COc1ccc(C(=O)NC(=S)N2CCOCC2)cc1Br | 16µM* | u | 1% | 2% | u | -2% | -2% | 5% | 7%
COc1ccc(CN2CCC(N3CC(C)OC(C)C3)CC2)c(OC)c1 (stereo unspecified) | u | 36% | -6% | -19% | 12%[38.3 µM] | 10% | 3% | 4% | 16%
Cc1cc(NS(=O)(=O)c2ccc(NC(=O)c3cnc(Cl)c(Cl)c3)cc2)nc(C)n1 | x | 0% | x | -5% | x | x | x | x | x
CCN(CC)S(=O)(=O)c1cccc(C(=O)N/N=C/c2ccccn2)c1 | 18µM* | -8% | 4% | -14% | -30% | 9% | 9% | 8% | 7%
CCN(CC)C(=O)c1ccc(Oc2ccc([N+](=O)[O-])cc2Cl)cc1 | 3% | 3% | 0% | 33% | x | x | x | x | x
Cc1ccc(NC(=O)CN(C)C(=O)COc2cccc3cccnc23)cc1 | 11µM* | -3% | 0% | 8% | -37% | 6% | 13µM* | u | u
COc1cccc(CN2CCSCC2)c1 | u | 12% | -6% | 80% | x | x | x | x | x
CCC(=O)Nc1nc(C)c(-c2csc(Nc3cccc(C(=O)O)c3)n2)s1 | u | 7% | 1% | -4% | x | x | x | x | x
NCCCC[C@H](NC(=O)[C@@H](Cc1ccccc1)NC(=O)[C@H](Cc1c[nH]c2ccccc12)NC(=O)[C@@H](CCCCN)NC(=O)[C@@H](Cc1c[nH]c2ccccc12)NC(=O)[C@@H](N)Cc1cnc[nH]1)C(N)=O | 2% | x | x | x | x | x | x | x | x
CCSc1nnc(NC(=O)c2cnccn2)s1 | 1% | -3% | -3% | -20% | x | x | x | x | x
O=S(=O)(NCc1ccccn1)C(F)(F)F | 2.8µM* | 0% | 1% | 5% | 2%[10.4 µM] | 1% | 10% | 6% | 11%
Nn1c(SCC(=O)Nc2nnc(-c3ccccc3)o2)nnc1C1CC1 | x | 1% | x | -2% | x | x | x | x | x
CCOC(=O)c1cnc(-n2nc(C)cc2C)[nH]c1=O | 4.5µM* | 1% | 2% | -2% | -7%[38.3 µM] | -12% | -21% | -11% | -14%
COCc1nnc(NC(=O)c2ccc(S(=O)(=O)N3CCOCC3)cc2)o1 | 22µM* | 6% | 4% | -5% | u | -3% | 4% | 18% | 5%
C=CC(=O)NCCCc1cc(C(C)(C)C)c(O)c(C(C)(C)C)c1 | -4% | -3% | 4% | 9% | x | x | x | x | x
CCC(=O)Nc1ccccc1 | 8% | 2% | -12% | 13% | x | x | x | x | x
CS(=O)(=O)N1CCC(C(=O)Nc2ccc(Cl)cc2Cl)CC1 | x | 3% | x | -15% | x | x | x | x | x
CCOC(=O)C(C)Sc1nc(-c2ccccn2)ncc1OC (stereo unspecified) | 16µM* | -4% | -2% | 10% | u | -28% | -12% | -11% | u
COC(=O)Oc1nsnc1N1CCOCC1 | 14µM* | -39% | -3% | -11% | -28% | 10% | -13% | u | u
CCOC(=O)N1CCN(C(=O)CCCn2c(=S)[nH]c3ccsc3c2=O)CC1 | 16µM* | -6% | -12% | 37% | -2%[10.4 µM] | 16% | -4% | 1% | 13%
SMILES | Giardia FBPA inh-1 | TbPYK inhibitor | LmPK inhibitor | RE007 growth inh | Giardia growth | Mammal cell tox | Giardia FBPA inh-2 | Rabbit aldolase | GAPDH counter
CCNC(C)Cc1ccc2c(c1)OCO2 (stereo unspecified) | x | 6%[157 µM] | x | x | x | x | x | x | x
COc1ccccc1-n1c(CNC(=O)COc2ccccc2)n[nH]c1=S | -20% | u | u | 3% | x | x | x | x | x
COc1ccc(C2CC(=O)N3CN(Cc4ccco4)CSC3=C2C#N)cc1 (stereo unspecified) | u | u | -1% | -7% | x | x | x | x | x
Cc1ccc(C(=O)O/N=C(\N)c2ccccn2)cc1C | 2% | u | u | -25% | x | x | x | x | x
COc1ccc(N2CCN(CC(O)COC(c3ccc(F)cc3)c3ccc(F)cc3)CC2)cc1 (stereo unspecified) | 16µM* | 5% | -12% | -18% | 4%[10.4 µM] | 13% | -7% | -8% | 3%
O=c1ccc(-c2n[nH]c(=S)n2-c2ccc(F)c(Cl)c2)n[nH]1 | u | u | -18% | 41% | x | x | x | x | x
COc1ccc2ccccc2c1C1CC(=O)N2CN(C3CCCCC3)CSC2=C1C#N (stereo unspecified) | u | u | 4% | 0% | x | x | x | x | x
Cc1nc(C(F)(F)F)c(C(=O)N/N=C(\N)c2ccccn2)s1 | 4.5µM* | -3% | -2% | 4% | 32µM* | 40µM* | u | -21% | -26%
O=[N+]([O-])c1ccc(-c2ccc(/C=N/Nc3nc(NCc4ccccc4)nc(N4CCOCC4)n3)o2)cc1 | -2% | 0% | -3% | 0% | x | x | x | x | x
COc1cc(/C=N/Nc2nc(C)cc(C)n2)cc(OC)c1OC | 16µM* | 3% | -2% | 3% | 6% | 2% | 2% | 0% | 10%
Cc1ccc(S(=O)(=O)Nc2cc(C)c(O)c(Sc3n[nH]c(C)n3)c2)cc1 | u | -17% | -6% | 2% | x | x | x | x | x
